This is an account of results in PubChem BioAssay (Tox21).

Activity calls are given as the source filed them. Unless noted, calls follow the shape of the dose curve; as a rule, active = well fitted curve in the direction sought with a large enough effect in the repeat runs; inconclusive = weak or mixed curves; inactive = flat fitted curve, though single readings scatter.

A short description of test [1]: qHTS assay to test for compound auto fluorescence at 535 nm (green) in HEK293 cells (AID 720680). For orientation: In qHTS, concentration-response curves come from the screen itself.
Test [2] can be described thus: qHTS assay to test for compound auto fluorescence at 460 nm (blue) in HEK293 cell free culture (AID 720681). In short, it runs like this: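 Blue fluorescence (Ex 405/Em 460 nm, triamterene-equivalent) was read immediately after pin transfer of compound or DMSO into medium (DMEM, 10% FBS) without cells.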
Test [3] can be described thus: qHTS assay to test for compound auto fluorescence at 535 nm (green) in HEK293 cell free culture (AID 720682). In a few lines: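 Green-label autofluorescence (485 nm excitation, 535 nm emission) measured on compound added to cell-free culture medium (DMEM, 10% FBS). Output is expressed relative to fluorescein.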
Test [4] can be described thus: qHTS assay to test for compound auto fluorescence at 590 nm (red) in HEK293 cell free culture (AID 720683). In a few lines:
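Red-channel autofluorescence of compounds in culture medium (DMEM, 10% FBS), no cells, measured at 540/590 nm. Rose Bengal sodium is the reference fluorophore for equivalence.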

A short description of test [5]: qHTS assay to test for compound auto fluorescence at 460 nm (blue) in HepG2 cell free culture (AID 720685). In a few lines: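 Compound (23 nL) or DMSO pinned into cell-free MEM with 10% FBS; blue fluorescence read at 405/460 nm excitation/emission, expressed as auto-fluorescence equivalency to triamterene.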
A short description of test [6]: qHTS assay to test for compound auto fluorescence at 535 nm (green) in HepG2 cell free culture (AID 720686).
The nature of test [7]: qHTS assay to test for compound auto fluorescence at 460 nm (blue) in HepG2 cells (AID 720687). In a few lines:
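Blue-channel autofluorescence (Ex/Em 405/460 nm, triamterene-equivalent) was measured after 1 hr compound exposure at 37 C, 5% CO2. Cells were HepG2, plated overnight at 37 C in MEM plus 10% FBS.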

The target in test [8] is Glucocorticoid receptor (Homo sapiens) (UniProt P04150). The test is described as follows: qHTS assay to identify small molecule agonists of the glucocorticoid receptor (GR) signaling pathway (AID 720691; active = well fitted activation curve with a large enough effect in the signal ratio in the repeat runs, not every such curve was filed as active; inconclusive = weak or mixed curves, or effect the other way; inactive = no such curve, though single readings can be large or run the other way; the % refers to the signal ratio; also: potency is read from the fitted curve at half-maximal effect). The conditions noted are these: GR-bla HeLa, beta-lactamase reporter ratio, 18 h; activation: at 62.4 µM (top of the series). In short, it runs like this: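 Reporter read-out: fluorescence intensity following 2 h room-temperature LiveBLAzer B/G FRET substrate loading. Prior step: GR-bla HeLa cells held 4 h, then treated 18 h at 37 C.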

Test [9] has the same target. In words: qHTS assay to identify small molecule antagonists of the glucocorticoid receptor (GR) signaling pathway (AID 720692; active = well fitted inhibition curve with a large enough effect in the signal ratio in the repeat runs, not every such curve was filed as active; inconclusive = weak or mixed curves, or effect the other way; inactive = no such curve, though single readings can be large or run the other way; the % refers to the signal ratio). In short, it runs like this: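 Dexamethasone (5 nM final) stimulated a stably integrated GRE-beta-lactamase reporter in HeLa cells during 18 h co-incubation with compounds; signal was quantified as fluorescence intensity of B/G FRET substrate after 2 h.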

Test [10] can be described thus: qHTS assay to test for compound auto fluorescence at 590 nm (red) in HepG2 cell free culture (AID 720684). In short, it runs like this:
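Plate contents were MEM with 10% FBS plus test compound or DMSO, no cells. Fluorescence was recorded with 540 nm excitation and 590 nm emission.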

Chain of Glucocorticoid receptor (Homo sapiens) (P04150 whole entry, looked up): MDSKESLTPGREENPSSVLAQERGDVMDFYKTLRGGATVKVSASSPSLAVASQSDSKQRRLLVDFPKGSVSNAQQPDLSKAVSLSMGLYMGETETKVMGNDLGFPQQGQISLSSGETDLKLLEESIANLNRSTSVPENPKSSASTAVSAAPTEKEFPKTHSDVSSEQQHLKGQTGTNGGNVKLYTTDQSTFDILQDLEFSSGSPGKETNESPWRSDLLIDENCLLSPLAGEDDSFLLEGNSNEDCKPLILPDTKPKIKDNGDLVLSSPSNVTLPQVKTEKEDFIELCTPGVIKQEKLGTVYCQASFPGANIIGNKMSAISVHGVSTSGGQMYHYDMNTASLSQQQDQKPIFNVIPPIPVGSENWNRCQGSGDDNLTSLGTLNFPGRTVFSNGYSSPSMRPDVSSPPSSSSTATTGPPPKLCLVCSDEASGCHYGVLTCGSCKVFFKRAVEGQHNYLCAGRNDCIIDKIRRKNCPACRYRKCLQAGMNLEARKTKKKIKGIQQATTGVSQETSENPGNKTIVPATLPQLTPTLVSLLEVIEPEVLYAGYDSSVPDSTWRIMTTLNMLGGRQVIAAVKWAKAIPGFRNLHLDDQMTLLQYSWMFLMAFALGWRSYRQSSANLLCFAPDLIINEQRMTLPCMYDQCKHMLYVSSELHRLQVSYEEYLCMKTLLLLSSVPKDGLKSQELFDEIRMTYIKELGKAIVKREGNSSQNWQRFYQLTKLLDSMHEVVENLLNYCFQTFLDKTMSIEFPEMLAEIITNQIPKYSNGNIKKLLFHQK

`CC(=O)[C@@]1(O)CC[C@H]2[C@@H]3C=C(Cl)C4=CC(=O)CC[C@]4(C)[C@H]3CC[C@@]21C`: the Potency result in test [1], in [2], in test [3], in test [4] and in test [6] was “inactive” in each case. For the same compound, the compound was called inactive in test [5] and in test [7].
`CN(CC(=O)N1CCOCC1)Cc1c(Cl)cccc1NC(=O)c1ccccc1`: the Potency entry in test [1], in test [2], in [3], in test [4], in [6] and in [8] was “inactive” throughout. In addition, the Potency entry in test [9] was “inactive”. Besides, the call in test [5] and in [7] was inactive.
Consider `Cc1cccc(C)c1N(CCCc1cccnc1)C(=O)C(C)N` (stereo unspecified), for which the Potency entry in [1], in test [2], in test [3], in test [4], in test [6] and in [8] was “inactive” in each case. Besides, the Potency result in test [9] was “inactive”. For the same compound, the result in test [5] and in test [7] was inactive.
For the compound `C[Se]CCC(N)C(=O)O` (stereo unspecified), the Potency result in test [1], in [2], in [3], in test [4], in test [6] and in [8] was “inactive” in each case. In test [9], the Potency entry is “inactive”. For the same compound, the outcome in test [5] and in test [7] was inactive.
Take `CN1C(=O)CN2CCc3ccccc3C2c2cc(Cl)ccc21` (stereo unspecified): the Potency entry in [1], in test [2], in test [3] and in test [4] was “inactive” in each case. Further, the compound was classed as inactive in test [5] and in test [7].
`Cc1cc(O)c2c(c1)O[C@@]1(C)CC[C@H]3C(C)(C)CCCC34CO[C@@H]2[C@H]41` (stereo partly specified): the Potency entry in [1], in test [2], in test [3], in test [10] and in test [6] was “inactive” in each case. Further, the compound was classed as inactive in test [5] and in test [7].
`COc1ccc(CCNC[C@H](O)c2ccc(O)cc2)cc1OC`: the Potency result in test [1], in [2], in [3], in [4], in test [6] and in [9] was “inactive” each time. Also, the compound was classed as inactive in test [5] and in test [7].
As for `CN[C@@H]1[C@@H](O)[C@@H](O[C@@H]2[C@@H](O)[C@H](OC3OC(CN)=CCC3N)[C@@H](N)C[C@H]2N)OC[C@]1(C)O` (stereo partly specified), the Potency result in test [1], in test [2], in test [3], in test [4], in [6] and in [8] was “inactive” throughout. Also, the Potency entry in test [9] is “inactive”. Moreover, the call in test [5] was inactive.
Consider `CCN(CC)CCOc1ccc2nc(N(C)C)sc2c1`, for which the Potency result in test [1], in test [2], in test [3], in test [10] and in test [6] was “inactive” each time. In addition, the call in [5] and in test [7] was inactive.
For the compound `CC[N+](C)(C)Cc1ccccc1Br`, the Potency entry in test [1], in [2], in [3], in test [10], in [8] and in [9] was “inactive” throughout. For the same compound, the compound was classed as inactive in [5] and in [7].
As to `CC(C)CN(C[C@@H](O)[C@H](Cc1ccccc1)NC(=O)O[C@@H]1CCOC1)S(=O)(=O)c1ccc(N)cc1`, the Potency entry in test [1], in test [2], in test [3], in test [10], in [6] and in test [8] was “inactive” in each case. For the same compound, the Potency result in [9] is “inactive”. The result in test [5] and in test [7] was inactive.
For the compound `CCCCCCCCCCCCCCCC(=O)OC[C@@H](COP(=O)([O-])OCC[N+](C)(C)C)OC(=O)CCCCCCCCCCCCCCC`, the Potency result in test [1], in [2], in [3], in test [10], in test [6] and in test [8] was “inactive” throughout. Further, the Potency result in test [9] was “inactive”. Besides, the result in test [5] and in test [7] was inactive.
For `Cc1ccccc1CNc1ncnc2c1ncn2[C@@H]1O[C@H](CO)[C@@H](O)[C@H]1O`, the Potency result in test [1], in test [2], in test [3], in [10], in [6] and in test [8] was “inactive” throughout. For the same compound, the call in test [5] and in test [7] was inactive.
In the case of `C=CCN1CCCC1CNC(=O)c1cc(S(N)(=O)=O)cc(OC)c1OC` (stereo unspecified), the Potency entry in [1], in test [2], in [3], in test [10], in test [6] and in [8] was “inactive” in each case. Besides, the Potency entry in test [9] was “inactive”. In addition, in [5], the call was inactive.
Consider `CO[C@@H]1[C@@H](O[C@@H]2O[C@H](C)[C@@H](O[C@H]3C[C@@](C)(O)[C@@H](O)[C@H](C)O3)[C@H](N(C)C)[C@H]2O)[C@@H](CC=O)C[C@@H](C)[C@@H](O[C@@H]2CC[C@H](N(C)C)[C@@H](C)O2)/C=C/C=C/C[C@@H](C)OC(=O)C[C@H]1O`, for which the Potency entry in [1], in test [2], in test [3], in [10], in test [6] and in test [8] was “inactive” in each case. Further, the Potency result in test [9] is “inactive”. In addition, the compound was classed as inactive in test [5] and in test [7].
With `CO[C@H]1[C@@H](O)[C@H](N)[C@@H](O[C@H]2O[C@H]([C@H](C)N)CC[C@H]2N)[C@H](O)[C@@H]1N(C)C(=O)CN`, the Potency entry in test [1], in test [2], in test [3], in [10], in test [8] and in test [9] was “inactive” each time. Moreover, the compound was called inactive in [5] and in [7].
As for `Cc1cc(C(=O)NNCc2ccccc2)no1`, the Potency result in [1], in [2], in test [4], in test [10] and in test [6] was “inactive” in each case. Further, the call in test [5] and in test [7] was inactive.
Consider `CC[C@@]1(O)C[C@H](O[C@H]2C[C@H](N(C)C)[C@H](O[C@H]3C[C@H](O)[C@H](O[C@H]4CCC(=O)[C@H](C)O4)[C@H](C)O3)[C@H](C)O2)c2c(cc3c(c2O)C(=O)c2c(O)cccc2C3=O)[C@H]1C(=O)OC`, for which the Potency entry in test [1], in test [2], in test [3] and in [6] was “inactive” in each case. The compound was classed as inactive in [5] and in test [7]. Also, the Potency in [8] was 10.7 µM [inconclusive] (active).
Take `CC[C@H](C)[C@@H]1NC(=O)[C@H](Cc2ccc(O)cc2)NC(=O)[C@@H](N)CSSC[C@@H](C(=O)N2CCC[C@H]2C(=O)N[C@@H](CC(C)C)C(=O)NCC(N)=O)NC(=O)[C@H](CC(N)=O)NC(=O)[C@H](CCC(N)=O)NC1=O`: the Potency entry in test [1], in test [2], in test [3], in [10], in [6] and in test [8] was “inactive” in each case. In addition, in test [9], the Potency entry is “inactive”. Moreover, the compound was classed as inactive in test [5] and in test [7].
Turning to `CC(=O)N[C@@H]([C@@H](O)[C@H](O)[C@H](O)CO)[C@@H](O)CC(=O)C(=O)O`, the Potency result in test [1], in test [2], in test [3], in test [10], in [6] and in test [8] was “inactive” in each case. Besides, in test [9], the Potency result was “inactive”. Also, the compound was classed as inactive in test [5] and in [7].
